Fewer than 10 of roughly 69,000 compounds were called active. Inconclusive results (about 100%) are left out. How the calls were made is not given here. The list shows a part of the results.
What follows are molecules tested against UDP-N-acetylglucosamine--peptide N-acetylglucosaminyltransferase 110 kDa subunit (Homo sapiens) (UniProt O15294) (assay: O-Glc NAc Transferase (sOGT)). Conditions: sOGT fluorescence polarization UDP-GlcNAc probe displacement.
Source text: NIH Molecular Libraries Screening Centers Network [MLSCN]
NIH Chemical Genomics Center [NCGC]
Suzanne Walker [Harvard Medical School]
OGT is the sole enzyme that mediates the attachment of O-GlcNAc groups to serine and threonine residues in the nucleus and cytoplasm of eukaryotic cells, and no specific inhibitors are known. This type of glycosylation is involved in signal transduction and plays a key role in many essential cellular processes. High O-GlcNAc levels have been correlated to insulin resistance and type 2 diabetes. In addition to elucidating the role of O-GlcNAc in cellular processes, inhibitors of OGT might be useful in studying and perhaps treating type 2 diabetes. Since HTS-amenable direct assay for OGT activity is currently unavailable, a simpler substrate-displacement screen was performed. The signal measured is based on the change in fluorescence polarization of a fluorescein-labeled UDP-GlcNAc upon displacement from its complex with OGT. Recombinant truncated version of the enzyme, sOGT, as well as labeled probe, were made available by Suzanne Walker and Benjamin Gross, Harvard Medical School. […]
Three uL of reagents were dispensed to 1536-well Greiner black plates. […] The plates were incubated for 15 min at room temperature, and then read on ViewLux (Perkin-Elmer) High-throughput CCD imager using fluorescein polarization filter set and 45 seconds exposure time. […]

Sequence of UDP-N-acetylglucosamine--peptide N-acetylglucosaminyltransferase 110 kDa subunit (Homo sapiens) (O15294 whole entry, looked up): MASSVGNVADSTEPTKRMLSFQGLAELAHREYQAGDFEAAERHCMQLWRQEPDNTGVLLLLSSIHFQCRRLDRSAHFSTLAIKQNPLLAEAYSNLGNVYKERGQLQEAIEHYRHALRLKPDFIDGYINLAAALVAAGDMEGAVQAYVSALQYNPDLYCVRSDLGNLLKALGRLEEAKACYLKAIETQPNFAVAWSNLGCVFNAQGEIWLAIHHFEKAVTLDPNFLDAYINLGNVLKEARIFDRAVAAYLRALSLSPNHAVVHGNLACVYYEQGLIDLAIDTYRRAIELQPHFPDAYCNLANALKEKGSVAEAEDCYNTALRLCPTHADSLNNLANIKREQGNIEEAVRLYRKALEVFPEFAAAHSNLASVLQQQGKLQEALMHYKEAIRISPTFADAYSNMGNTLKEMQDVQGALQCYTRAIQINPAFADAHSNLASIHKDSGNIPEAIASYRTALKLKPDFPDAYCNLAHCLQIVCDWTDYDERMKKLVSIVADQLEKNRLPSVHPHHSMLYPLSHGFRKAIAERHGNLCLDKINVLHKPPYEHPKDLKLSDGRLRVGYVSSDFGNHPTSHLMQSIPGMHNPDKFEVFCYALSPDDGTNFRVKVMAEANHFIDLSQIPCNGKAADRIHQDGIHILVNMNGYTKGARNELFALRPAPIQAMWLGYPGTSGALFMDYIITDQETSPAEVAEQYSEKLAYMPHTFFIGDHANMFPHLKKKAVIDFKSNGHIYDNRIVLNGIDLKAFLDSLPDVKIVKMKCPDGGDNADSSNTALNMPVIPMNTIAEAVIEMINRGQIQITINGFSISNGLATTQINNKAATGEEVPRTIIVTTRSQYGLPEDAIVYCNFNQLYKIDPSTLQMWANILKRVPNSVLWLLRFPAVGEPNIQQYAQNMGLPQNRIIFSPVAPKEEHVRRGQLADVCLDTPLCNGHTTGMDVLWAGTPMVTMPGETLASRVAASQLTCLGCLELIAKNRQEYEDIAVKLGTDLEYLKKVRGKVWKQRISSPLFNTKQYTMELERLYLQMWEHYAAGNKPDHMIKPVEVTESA

SMILES	Potency
O=C1CCCN1CC#CCN1CCCC1	29.9 µM (active)
